Bioassay records deposited in PubChem BioAssay by several laboratories.
Compounds with a hit are over-represented: about 1.9% of the library has one in this group of screens.
ATG4B inhibitor – ATG4B protease inhibitors, primary screen, biochemical, fluorescence, uHTS; Cysteine protease ATG4B (Homo sapiens), Q9Y4P1; ATG4B cleavage of LC3-PLA2, NBD-HPC fluorescence, 1 h; inhibition, % at 8.33 µM; 0.51% of 340,000 active; AID 504462, 2011; in the data active = inhibition above about 40%
Cardio protect – cardioprotection against H2O2-induced cell death, primary screen, uHTS, H9c2 cells, ATPLite luminescence; protection from H2O2 cell death, % at 20 µM; H9c2 cardiomyocytes, H2O2 injury protection, 2 h; 0.63% of 360,000 active; AID 588492, 2011;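 active = compounds giving at least 50% protection of heart cells from peroxide-induced death in the single-dose screen, raw or plate-pattern-corrected value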;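 note: 0% = DMSO wells with peroxide and 100% = DMSO wells without peroxide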
PP1 inh – PP1-alpha phosphatase inhibitors, primary screen, counter-screen for PP5 inhibitor project, biochemical, fluorescence, OMFP substrate, single point; Serine/threonine-protein phosphatase PP1-alpha catalytic subunit (Homo sapiens), P62136; purified PP1alpha; inhibition, % at 6.7 µM; 0.9% of 320,000 active; AID 2235, 2010;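 active = inhibition above the mean inhibition of all tested compounds plus 3 SD, computed separately for each screening campaign, cut at about 15% in these data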
PP5 primary – PP5 phosphatase inhibitors, primary screen, biochemical, fluorescence; Serine/threonine-protein phosphatase 5 (Homo sapiens), P53041; purified PP5c, OMFP substrate fluorescence; inhibition, % at 6.7 µM; 0.18% of 320,000 active; AID 1987, 2009;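 active = inhibition above the campaign's mean inhibition across all tested compounds plus 3 SD, cut at about 9.5% in these data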;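 note: 0% = DMSO only and 100% = 100 µM cantharidin control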
Target sequence (P53041 whole entry, looked up): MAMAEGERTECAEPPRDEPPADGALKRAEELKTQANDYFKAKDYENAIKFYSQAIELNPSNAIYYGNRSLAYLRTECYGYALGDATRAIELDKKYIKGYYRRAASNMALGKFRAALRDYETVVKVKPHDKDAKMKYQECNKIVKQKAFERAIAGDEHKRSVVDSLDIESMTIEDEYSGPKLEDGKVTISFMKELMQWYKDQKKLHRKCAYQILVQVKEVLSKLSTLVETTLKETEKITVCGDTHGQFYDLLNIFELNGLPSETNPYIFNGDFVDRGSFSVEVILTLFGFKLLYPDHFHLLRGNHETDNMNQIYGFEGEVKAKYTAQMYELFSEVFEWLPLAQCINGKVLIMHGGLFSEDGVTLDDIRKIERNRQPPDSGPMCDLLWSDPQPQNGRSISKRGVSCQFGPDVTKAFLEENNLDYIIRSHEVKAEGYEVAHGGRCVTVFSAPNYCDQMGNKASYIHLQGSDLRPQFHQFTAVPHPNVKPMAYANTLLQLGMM
The depositor's hits bear a star; . = no result given; ! = not confirmed by another sample.

SMILES | ATG4B inhibitor | Cardio protect | PP1 inh | PP5 primary
Cc1nc2ccccc2c(=O)n1CCc1ccc(O)cc1 | -3 | -3 | 2 | -2
CCOC(=O)c1ccc(NC(=O)CSc2nc(=O)n(CCN3CCOCC3)c3c2CCC3)cc1 | -5 | -8 | 6 | 0
Cc1ccc(NC(=O)c2ccc(OCc3c(C)noc3C)cc2)nc1 | -5 | -6 | -2 | -2
CCCNC(=O)c1cc(C2CCCN(C(=O)c3cc(F)ccc3C)C2)on1 (centres undefined) | . | -4 | . | .
COCCN(Cc1ccccc1)C(=O)Cc1ccc(OC)c(S(=O)(=O)N2CCOCC2)c1 | -1 | -1 | -4 | -2
CCOc1ccccc1NC(=O)CSc1nnc(-c2cccnc2)o1 | 1 | 4 | -3 | -1
COc1cc(/C=C/c2nc(-c3ccccc3O)n[nH]2)cc(OC)c1OC | -15 | 66* | 5 | 4
COc1cc(NC(=O)c2cc(-c3ccccc3)on2)cc(OC)c1OC | -9 | 3 | 6 | 2
Cn1c(C(=O)Nc2ccc3c(c2)OCCO3)cc2c(=O)n(C)c3ccccc3c21 | -4 | 95* | 4 | 4
COC(=O)c1c(-c2ccc(C(C)(C)C)cc2)csc1NC(=O)C1C2CCC(O2)C1C(=O)O (centres undefined) | -15 | 0 | -1 | 7
COc1cccc(-c2cnc3c(NC=O)cc(-c4cccc(C(=O)N(C)C)c4)cn23)c1 | . | 58* | . | .
CCOC(=O)C1=C(C)OC(N)=C(C#N)C1c1ccsc1 (centres undefined) | 2 | 3 | -5 | -1
CCCN(CC(=O)Nc1ccccc1C)C(=O)Cc1n[nH]c(=O)c2ccccc12 | -12 | 60* | -3 | 2
NS(=O)(=O)c1ccc(N=C2C(=O)Nc3ccccc32)cc1 | 6 | -1 | 16* | 0
COc1ccc(CC(C(=O)Nc2ccc(OC)cc2)c2nn[nH]n2)cc1 (centres undefined) | 4 | 0 | 2 | -2
COc1cc(/C=N/NC(=O)c2cc(-c3ccco3)nc3ccccc23)cc(OC)c1O | -14 | 25 | 12 | 0
O=C(Cn1[nH]c(=O)c2ccccc2c1=O)NC1CCCCCC1 | 3 | 78* | -2 | -2
Cc1ccc(S(=O)(=O)/N=C/c2cc(Br)ccc2O)cc1 | 1 | 54* | 1 | 0
Cc1nc(N2CCN(S(=O)(=O)c3cccc4nonc34)CC2)c2c3c(sc2n1)CCCC3 | 10 | 49* | -1 | 2
O=C(CN1CC(=O)Oc2ccccc21)OCC(=O)c1ccccc1 | 8 | 43 | 0 | 1
Cc1cccnc1NC(=O)c1ccc(S(=O)(=O)N2CCC(C)CC2)cc1 | -10 | -5 | 16* | 0
CC1CN(c2nn3c(=O)c4ccccc4nc3c3ccccc23)CC(C)O1 (centres undefined) | -13 | 65* | -4 | 0
Cc1cc(OCC(=O)N2CCOCC2)cc2oc(=O)c3ccccc3c12 | -7 | 59* | -2 | 0
COc1ccc(/C=C(/CC(=O)NCc2ccc(Cl)cc2)c2nc3ccccc3s2)cc1 | 15 | 2 | 15* | 2
Cc1csc2nc(COC(=O)c3ccc(Cl)c([N+](=O)[O-])c3)cc(=O)n12 | -3 | 82* | -2 | 1
SMILES | ATG4B inhibitor | Cardio protect | PP1 inh | PP5 primary
CC/C(=C(\c1ccccc1)c1ccc(OCCN(C)C)cc1)c1ccccc1 | 7 | -6 | 17*! | 3
Cc1ccc2nc(SCc3nc4ccccc4c(=O)[nH]3)[nH]c2c1 | 0 | 58* | -1 | 4
Cn1c(=O)c2c(nc(SCCN3CCOCC3)n2Cc2ccc(Cl)cc2)n(C)c1=O | -10 | 64* | . | .
CC(=O)Nc1ccc(N/C(=N\S(=O)(=O)c2ccccc2)c2ccccc2)cc1 | -7 | 12 | -6 | 0
CCC(C)NC(=O)C1(N2C(=O)c3ccccc3C2=O)CCCC1 (centres undefined) | -2 | 2 | . | .
CCOC(=O)c1c(C)nc2c(c1-c1cc(OC)ccc1OC)C(=O)c1ccccc1-2 | -7 | -2 | -4 | 0
CCOc1ccc(N(CC(=O)N/N=C/c2ccccn2)S(=O)(=O)c2ccc(Cl)cc2)cc1 | -14 | 56* | . | .
N#C/C(=C\c1ccc(-c2ccc(F)cc2)o1)C(=O)Nc1nc(-c2cccs2)cs1 | 5 | -5 | 15* | 2
O=C(N/N=C/c1coc2ccccc2c1=O)c1ccccc1 | 28 | -1 | -3 | -1
COc1ccc(C2C(C#N)=C(C)NC3=C2C(=O)c2ccccc23)cc1 (centres undefined) | 12 | 15 | 1 | 2
